Laboratory results reported in the supplement of paper PMC9694430.
Where a name gives a salt, the structure may show the parent alone.

Experiments:
Experiment in all cases: thermal shift delta Tm vs DMSO control; higher = stronger stabilization (binding)
Conditions in all cases: 12.5 µM; protein concentration 2 µM
LOC_OS04G57630-cb004 = test system: LOC_OS04G57630-cb004
How it was run: (§1)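 Rice kinase domain constructs were expressed in E. coli, purified, and tested by differential scanning fluorimetry with compound added in DMSO. Each well of a 96-well plate held 19.5 μl of 2 μM kinase in 100 mM potassium phosphate pH 7.5, 150 mM NaCl, 10% glycerol and 5 × SYPRO Orange, and fluorescence was read from 25°C to 95°C at 0.05°C/s. The melting temperature shift is the mean of triplicates, taken against protein with DMSO alone after Boltzmann fitting.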

LOC_OS05G07850-cb002 = test system: LOC_OS05G07850-cb002
How it was run: as §1

LOC_OS05G16824-cb004 = test system: LOC_OS05G16824-cb004
How it was run: as §1

LOC_OS05G28520-cb001 = test system: LOC_OS05G28520-cb001
How it was run: as §1

LOC_OS05G30820-cb001 = test system: LOC_OS05G30820-cb001
How it was run: as §1

LOC_OS05G43570-cb004 = test system: LOC_OS05G43570-cb004
How it was run: as §1

LOC_OS06G16330-cb003 = test system: LOC_OS06G16330-cb003
How it was run: as §1

LOC_OS06G22820-cb001 = test system: T1, LOC_OS06G22820-cb001
T1 sequence (whole entry): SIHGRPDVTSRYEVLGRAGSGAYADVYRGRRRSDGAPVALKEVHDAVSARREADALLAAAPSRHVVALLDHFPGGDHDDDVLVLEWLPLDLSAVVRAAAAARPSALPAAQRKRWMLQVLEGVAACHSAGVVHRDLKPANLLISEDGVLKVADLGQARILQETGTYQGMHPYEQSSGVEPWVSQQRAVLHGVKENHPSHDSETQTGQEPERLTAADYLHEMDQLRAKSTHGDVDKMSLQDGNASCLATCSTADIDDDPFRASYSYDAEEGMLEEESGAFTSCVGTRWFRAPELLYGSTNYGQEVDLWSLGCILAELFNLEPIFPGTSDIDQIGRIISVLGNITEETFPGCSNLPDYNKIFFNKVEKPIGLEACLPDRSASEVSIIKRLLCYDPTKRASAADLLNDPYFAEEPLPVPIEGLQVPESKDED
How it was run: as §1

LOC_OS07G06570-cb004 = test system: LOC_OS07G06570-cb004
How it was run: as §1

LOC_OS07G07230-cb001 = test system: LOC_OS07G07230-cb001
How it was run: as §1

LOC_OS06G16330-cb003, sequence (as listed by the source): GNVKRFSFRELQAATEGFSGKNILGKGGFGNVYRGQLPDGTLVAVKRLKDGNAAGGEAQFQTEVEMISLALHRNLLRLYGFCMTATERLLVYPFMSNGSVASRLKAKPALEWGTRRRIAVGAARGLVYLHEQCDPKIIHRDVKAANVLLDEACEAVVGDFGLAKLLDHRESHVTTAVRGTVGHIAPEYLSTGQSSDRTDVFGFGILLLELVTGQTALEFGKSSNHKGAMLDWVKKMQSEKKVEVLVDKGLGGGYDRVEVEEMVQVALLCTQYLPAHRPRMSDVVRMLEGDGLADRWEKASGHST

Compound	thermal shift delta Tm (LOC_OS04G57630-cb004) [°C]	thermal shift delta Tm (LOC_OS05G07850-cb002) [°C]	thermal shift delta Tm (LOC_OS05G16824-cb004) [°C]	thermal shift delta Tm (LOC_OS05G28520-cb001) [°C]	thermal shift delta Tm (LOC_OS05G30820-cb001) [°C]	thermal shift delta Tm (LOC_OS05G43570-cb004) [°C]	thermal shift delta Tm (LOC_OS06G16330-cb003) [°C]	thermal shift delta Tm (LOC_OS06G22820-cb001) [°C]	thermal shift delta Tm (LOC_OS07G06570-cb004) [°C]	thermal shift delta Tm (LOC_OS07G07230-cb001) [°C]
Cc1ccc(-n2nc(C(C)(C)C)cc2NC(=O)Nc2ccc(OCCN3CCOCC3)c3ccccc23)cc1 [Doramapimod (BIRB 796)]	1.36	1.84	-1.73	0.26	0.82	0.41	0.15	0.9	0.71	0.5
O=C(Nc1c[nH]nc1-c1nc2ccc(CN3CCOCC3)cc2[nH]1)NC1CC1	3.7	14.2	14.9	0.46	4.77	1.2	10.7	0.86	0.71	0.15
Oc1cc(CNC(=S)/C=C/c2cc(O)c(O)c(Br)c2)cc(O)c1O	0.49	-1.85	-0.73	0.47	0.99	1.46	0.61	2.08	3.05	0.45
Nc1ncc(-c2ccnc(Nc3ccncc3)n2)c(CC2CC2)n1	0.81	7.15	0.92	0.45	0.44	0.4	3.58	0.78	1.03	-0.19
COc1ccc(Cl)c(Nc2nc3ccccc3nc2NS(=O)(=O)c2cccc(NC(=O)C(C)(C)N)c2)c1 [Pilaralisib (XL147)]	2.01	2.9	2.11	0.49	0.75	1.75	1.96	2.03	0.12	0.54
O=C1NCCc2[nH]c(-c3ccncc3)cc21	0.34	4.2	-2.22	0.25	0.53	0.46	1.3	0.55	0.4	0.42
CCN(CC)CCNC(=O)c1c(C)[nH]c(/C=C2\C(=O)Nc3ccc(F)cc32)c1C [Sunitinib Malate]	4.24	8.46	13.1	1.41	0.86	0.2	7.74	0.19	0.48	0.56
CN(c1ccccc1CNc1nc(Nc2ccc3c(c2)CC(=O)N3)ncc1C(F)(F)F)S(C)(=O)=O	3.74	11.3	11.6	2.32	4	0.97	7.19	-0.04	1.23	0.27
Cc1nc(NC(=O)N2CCC[C@H]2C(N)=O)sc1-c1ccnc(C(C)(C)C(F)(F)F)c1 [Alpelisib (BYL719)]	-0.02	7.19	-1.37	0.17	0.38	0.29	0.44	0.57	1.48	0.13
Cc1[nH]nc2ccc(-c3cncc(OC[C@@H](N)Cc4ccccc4)c3)cc12	0.79	6.97	1.39	0.6	0.56	1.24	0.93	0.49	0.93	0
Cc1cc(Nc2nc(N[C@@H](C)c3ccc(F)cc3)c(C#N)cc2F)n[nH]1	0.47	11.9	8.62	-0.1	1.2	0.67	8.11	-0.41	0.19	0.12
COc1ccc2[nH]cc(/C=C3\C(=O)Nc4ccc(NC(=O)CCN5CCCCC5)cc43)c2c1	0.69	8.06	4.33	0.72	0.68	0.6	2.98	0.74	1.1	0.33
O=C(O)[C@]1(Cc2cccc(Nc3nccs3)n2)CC[C@@H](Oc2cccc(Cl)c2F)CC1	1.26	13	2.5	0.88	4.08	0.24	20.6	0.38	0.16	-1.36
Cc1cc(O)c(-c2ccc([C@@H](C)CN)cc2)c2c1[nH]c(=O)c1sccc12 [OTS514 hydrochloride]	0.19	5	-0.88	0.49	0.55	0.45	1.74	0.65	1.65	0.6
CCS(=O)(=O)N1CC(CC#N)(n2cc(-c3ncnc4[nH]ccc34)cn2)C1	-0.03	4.2	-0.69	0.54	0.72	0.88	2.6	0.77	1.1	0.82
CNC(=O)c1cccc(-c2ccc3c(N4CCOC[C@@H]4C)nc(N4CCOC[C@@H]4C)nc3n2)c1 [Vistusertib (AZD2014)]	-0.14	0.07	-6.13	-0.26	0.67	0.5	0.19	0.59	0.64	0.29
COc1ccc(-c2cc3c(C)nc(N)nc3n([C@H]3CC[C@H](OCCO)CC3)c2=O)cn1	0.78	0.06	-1.05	0.57	0.75	0.65	-0.03	0.69	1.04	0.01
CCc1cncnc1N1CCN(Cc2nc3ccc(C(F)(F)F)cc3[nH]2)CC1	-0.2	-0.11	-2.67	-0.08	0.66	0.46	0.02	0.76	0.84	-0.27
O=c1cc(N2CCOCC2)oc2c(-c3ccc4c(c3)OCCO4)csc12	0.03	6	1.81	-0.12	0.24	0.13	0.18	0.4	1.45	0.63
